Experiments:
Assay in all cases: DAPPL (digital affinity profiling via proximity ligation, sequencing); 10 mM Tris-HCl pH 7.5, 50 mM NaCl, 1 mM DTT, 4% glycerol, room temperature, 30 min; GST-TFs on glutathione beads, 16-mer random dsDNA library, 0.1% formaldehyde crosslink after washing; high values mean tight binding
[1] = molecular target: T1, FLI1 (Homo sapiens, UniProt Q01543 1-452); details: protein: recombinant; tags: N-terminal GST; dsDNA, one strand shown
T1 sequence: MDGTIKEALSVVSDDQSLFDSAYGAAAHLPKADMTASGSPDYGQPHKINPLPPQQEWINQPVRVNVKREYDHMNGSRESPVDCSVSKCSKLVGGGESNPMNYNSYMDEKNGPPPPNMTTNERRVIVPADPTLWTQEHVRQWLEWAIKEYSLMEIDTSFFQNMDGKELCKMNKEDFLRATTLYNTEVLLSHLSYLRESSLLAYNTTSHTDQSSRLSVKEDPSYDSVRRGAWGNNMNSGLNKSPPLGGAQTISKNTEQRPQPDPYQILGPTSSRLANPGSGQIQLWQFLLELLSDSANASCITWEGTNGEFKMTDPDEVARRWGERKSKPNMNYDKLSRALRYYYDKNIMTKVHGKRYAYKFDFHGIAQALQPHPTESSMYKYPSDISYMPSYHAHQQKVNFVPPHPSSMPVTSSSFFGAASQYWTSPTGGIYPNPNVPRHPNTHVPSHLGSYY
In short: (§1)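 GST fusions of human transcription factors were expressed in yeast and captured with glutathione beads. Once given DNA barcodes and pooled alongside a tag-only sample, they were incubated for 30 min at room temperature with 200 nmole of a random double-stranded 16-mer DNA library in Tris/NaCl/DTT/glycerol buffer, then washed, crosslinked (0.1% formaldehyde), proximity-ligated, PCR-amplified and sequenced on an Illumina NextSeq500. The binding signal of each hexamer is its read frequency for a factor divided by its frequency for the tag-only sample.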

[2] = molecular target: T2, ELK1 (Homo sapiens, UniProt P19419 1-428); details: protein: recombinant; tags: N-terminal GST; dsDNA, one strand shown
T2 sequence: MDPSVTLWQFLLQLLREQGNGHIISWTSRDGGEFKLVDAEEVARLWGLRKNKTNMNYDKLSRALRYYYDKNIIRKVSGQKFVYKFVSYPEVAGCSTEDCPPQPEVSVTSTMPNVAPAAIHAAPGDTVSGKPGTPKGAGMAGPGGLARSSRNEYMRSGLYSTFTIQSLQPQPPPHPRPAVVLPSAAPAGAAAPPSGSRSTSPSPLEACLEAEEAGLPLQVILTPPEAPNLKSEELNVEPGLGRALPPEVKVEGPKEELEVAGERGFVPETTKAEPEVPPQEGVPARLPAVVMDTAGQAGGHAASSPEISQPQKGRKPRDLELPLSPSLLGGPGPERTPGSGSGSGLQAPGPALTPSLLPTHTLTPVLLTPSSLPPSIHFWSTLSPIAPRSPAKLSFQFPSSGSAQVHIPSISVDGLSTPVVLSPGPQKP
In short: as §1

[3] = molecular target: T3, GABPA (Homo sapiens, UniProt Q06546 1-454); details: protein: recombinant; tags: N-terminal GST; dsDNA, one strand shown
T3 sequence: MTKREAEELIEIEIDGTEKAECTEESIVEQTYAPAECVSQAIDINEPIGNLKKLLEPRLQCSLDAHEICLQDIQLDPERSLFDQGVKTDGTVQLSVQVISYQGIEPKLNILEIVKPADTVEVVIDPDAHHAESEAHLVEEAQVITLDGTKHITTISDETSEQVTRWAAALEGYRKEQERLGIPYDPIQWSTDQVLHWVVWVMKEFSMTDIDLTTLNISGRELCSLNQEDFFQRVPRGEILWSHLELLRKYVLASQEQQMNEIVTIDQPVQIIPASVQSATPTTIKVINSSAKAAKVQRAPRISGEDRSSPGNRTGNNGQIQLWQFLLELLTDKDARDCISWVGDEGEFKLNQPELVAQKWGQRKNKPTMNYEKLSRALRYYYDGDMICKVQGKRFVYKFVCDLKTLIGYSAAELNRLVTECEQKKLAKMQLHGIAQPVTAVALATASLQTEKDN
In short: as §1

[4] = molecular target: T4, ERG (Homo sapiens, UniProt P11308 1-479); details: protein: recombinant; tags: N-terminal GST; dsDNA, one strand shown
T4 sequence: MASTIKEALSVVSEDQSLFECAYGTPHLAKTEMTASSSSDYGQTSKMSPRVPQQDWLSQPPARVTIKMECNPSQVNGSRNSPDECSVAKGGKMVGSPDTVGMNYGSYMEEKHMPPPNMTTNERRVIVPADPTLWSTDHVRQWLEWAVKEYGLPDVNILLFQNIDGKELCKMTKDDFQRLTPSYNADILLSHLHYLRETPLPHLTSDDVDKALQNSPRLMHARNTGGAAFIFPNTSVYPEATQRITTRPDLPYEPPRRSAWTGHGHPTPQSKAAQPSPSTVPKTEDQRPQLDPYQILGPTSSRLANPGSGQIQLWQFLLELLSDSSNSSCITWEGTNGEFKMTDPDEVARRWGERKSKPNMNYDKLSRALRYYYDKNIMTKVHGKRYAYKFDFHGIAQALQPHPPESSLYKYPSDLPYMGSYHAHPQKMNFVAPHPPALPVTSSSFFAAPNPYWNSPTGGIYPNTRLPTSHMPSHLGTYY
In short: as §1

[5] = molecular target: ELF1 (Homo sapiens, UniProt P32519 1-619); details: protein: recombinant; tags: N-terminal GST; dsDNA, one strand shown
In short: as §1

[6] = molecular target: T5, EHF (Homo sapiens, UniProt Q9NZC4 1-300); details: protein: recombinant; tags: N-terminal GST; dsDNA, one strand shown
T5 sequence: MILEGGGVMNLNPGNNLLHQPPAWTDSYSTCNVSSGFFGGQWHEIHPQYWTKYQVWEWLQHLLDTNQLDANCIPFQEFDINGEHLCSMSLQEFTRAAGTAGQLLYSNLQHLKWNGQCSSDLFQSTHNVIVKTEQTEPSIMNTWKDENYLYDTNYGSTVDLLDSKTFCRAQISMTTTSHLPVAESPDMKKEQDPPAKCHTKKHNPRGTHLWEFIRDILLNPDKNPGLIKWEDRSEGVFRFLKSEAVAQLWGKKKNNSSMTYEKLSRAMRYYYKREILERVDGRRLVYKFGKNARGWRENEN
In short: as §1

[7] = molecular target: SPI1 (Homo sapiens, UniProt P17947 1-270); details: protein: recombinant; tags: N-terminal GST; dsDNA, one strand shown
In short: as §1

[8] = molecular target: SPIB (Homo sapiens, UniProt Q01892 1-262); details: protein: recombinant; tags: N-terminal GST; dsDNA, one strand shown
In short: as §1

[9] = molecular target: T6, ELK3 (Homo sapiens, UniProt P41970 1-407); details: protein: recombinant; tags: N-terminal GST; dsDNA, one strand shown
T6 sequence: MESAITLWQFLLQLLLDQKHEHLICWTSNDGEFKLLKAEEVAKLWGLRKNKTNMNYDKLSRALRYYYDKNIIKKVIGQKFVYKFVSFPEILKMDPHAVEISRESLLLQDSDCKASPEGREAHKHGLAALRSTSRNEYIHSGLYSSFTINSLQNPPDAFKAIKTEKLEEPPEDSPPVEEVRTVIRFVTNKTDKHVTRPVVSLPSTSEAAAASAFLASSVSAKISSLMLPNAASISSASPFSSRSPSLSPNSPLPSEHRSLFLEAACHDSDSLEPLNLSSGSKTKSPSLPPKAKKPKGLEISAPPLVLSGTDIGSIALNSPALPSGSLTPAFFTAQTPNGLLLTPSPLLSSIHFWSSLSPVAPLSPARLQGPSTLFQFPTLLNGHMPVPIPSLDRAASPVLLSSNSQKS
In short: as §1

[10] = molecular target: T7, FEV (Homo sapiens, UniProt Q99581 1-238); details: protein: recombinant; tags: N-terminal GST; dsDNA, one strand shown
T7 sequence: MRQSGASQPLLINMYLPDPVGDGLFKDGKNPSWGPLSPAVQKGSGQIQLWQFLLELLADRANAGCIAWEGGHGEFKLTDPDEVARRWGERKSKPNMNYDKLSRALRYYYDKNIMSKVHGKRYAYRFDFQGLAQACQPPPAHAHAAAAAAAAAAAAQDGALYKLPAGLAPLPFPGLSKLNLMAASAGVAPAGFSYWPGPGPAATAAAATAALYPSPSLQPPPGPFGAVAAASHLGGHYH
In short: as §1

[11] = molecular target: ETV5 (Homo sapiens, UniProt P41161 1-510); details: protein: recombinant; tags: N-terminal GST; dsDNA, one strand shown
In short: as §1

[12] = molecular target: HSF1 (Homo sapiens, UniProt Q00613 1-529); details: protein: recombinant; tags: N-terminal GST; chain copies: 3; dsDNA, one strand shown
In short: as §1

[13] = molecular target: T8, SPIC (Homo sapiens, UniProt Q8N5J4 1-248); details: protein: recombinant; tags: N-terminal GST; dsDNA, one strand shown
T8 sequence: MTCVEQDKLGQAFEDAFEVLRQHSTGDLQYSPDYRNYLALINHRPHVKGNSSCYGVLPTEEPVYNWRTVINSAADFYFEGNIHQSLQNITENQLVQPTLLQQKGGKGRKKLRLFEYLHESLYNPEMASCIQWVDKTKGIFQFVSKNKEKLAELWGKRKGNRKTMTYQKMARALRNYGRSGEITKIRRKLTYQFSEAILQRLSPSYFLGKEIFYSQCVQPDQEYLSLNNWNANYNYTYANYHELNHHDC
In short: as §1

[14] = molecular target: ELF4 (Homo sapiens, UniProt Q99607 1-663); details: protein: recombinant; tags: N-terminal GST; dsDNA, one strand shown
In short: as §1

[15] = molecular target: T9, ELK4 (Homo sapiens, UniProt P28324-2 1-405); details: protein: recombinant; tags: N-terminal GST; dsDNA, one strand shown
T9 sequence: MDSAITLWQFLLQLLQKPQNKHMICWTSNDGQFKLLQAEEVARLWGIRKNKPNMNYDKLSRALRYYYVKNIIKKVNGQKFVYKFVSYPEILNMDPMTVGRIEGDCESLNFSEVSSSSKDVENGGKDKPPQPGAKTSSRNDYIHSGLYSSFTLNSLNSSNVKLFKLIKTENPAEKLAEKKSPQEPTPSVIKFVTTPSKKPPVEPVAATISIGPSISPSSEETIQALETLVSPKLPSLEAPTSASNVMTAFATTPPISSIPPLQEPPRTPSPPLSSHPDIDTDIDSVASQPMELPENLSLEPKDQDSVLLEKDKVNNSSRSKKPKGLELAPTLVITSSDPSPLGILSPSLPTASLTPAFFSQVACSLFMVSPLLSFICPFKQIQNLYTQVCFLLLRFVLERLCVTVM
In short: as §1

[16] = molecular target: T10, ETV2 (Homo sapiens, UniProt O00321 1-342); details: protein: recombinant; tags: N-terminal GST; dsDNA, one strand shown
T10 sequence: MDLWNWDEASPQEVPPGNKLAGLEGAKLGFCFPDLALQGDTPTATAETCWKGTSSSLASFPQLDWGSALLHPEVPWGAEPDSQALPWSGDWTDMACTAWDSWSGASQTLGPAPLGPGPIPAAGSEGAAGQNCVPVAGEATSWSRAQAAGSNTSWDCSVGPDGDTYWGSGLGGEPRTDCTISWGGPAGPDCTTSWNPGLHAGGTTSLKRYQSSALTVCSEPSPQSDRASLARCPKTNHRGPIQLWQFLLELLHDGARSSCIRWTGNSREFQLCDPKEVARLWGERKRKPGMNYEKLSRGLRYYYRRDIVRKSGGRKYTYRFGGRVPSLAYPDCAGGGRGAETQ
In short: as §1

[17] = molecular target: T11, ELF3 (Homo sapiens, UniProt P78545 1-371); details: protein: recombinant; tags: N-terminal GST; dsDNA, one strand shown
T11 sequence: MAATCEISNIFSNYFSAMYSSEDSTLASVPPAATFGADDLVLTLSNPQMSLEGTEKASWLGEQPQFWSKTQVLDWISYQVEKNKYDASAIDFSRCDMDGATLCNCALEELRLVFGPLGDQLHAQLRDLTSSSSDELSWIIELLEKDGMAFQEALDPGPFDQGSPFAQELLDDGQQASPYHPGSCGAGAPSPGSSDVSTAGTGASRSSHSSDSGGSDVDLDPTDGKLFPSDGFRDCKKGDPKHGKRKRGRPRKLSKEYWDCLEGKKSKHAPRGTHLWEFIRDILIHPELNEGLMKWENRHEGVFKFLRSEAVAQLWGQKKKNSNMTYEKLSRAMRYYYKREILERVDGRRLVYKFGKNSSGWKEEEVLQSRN
In short: as §1

[18] = molecular target: CRX (Homo sapiens, UniProt O43186 1-299); details: protein: recombinant; tags: N-terminal GST; dsDNA, one strand shown
In short: as §1

[19] = molecular target: ETV1 (Homo sapiens, UniProt P50549 1-477); details: protein: recombinant; tags: N-terminal GST; dsDNA, one strand shown
In short: as §1

Chain of HSF1 (Q00613 whole entry): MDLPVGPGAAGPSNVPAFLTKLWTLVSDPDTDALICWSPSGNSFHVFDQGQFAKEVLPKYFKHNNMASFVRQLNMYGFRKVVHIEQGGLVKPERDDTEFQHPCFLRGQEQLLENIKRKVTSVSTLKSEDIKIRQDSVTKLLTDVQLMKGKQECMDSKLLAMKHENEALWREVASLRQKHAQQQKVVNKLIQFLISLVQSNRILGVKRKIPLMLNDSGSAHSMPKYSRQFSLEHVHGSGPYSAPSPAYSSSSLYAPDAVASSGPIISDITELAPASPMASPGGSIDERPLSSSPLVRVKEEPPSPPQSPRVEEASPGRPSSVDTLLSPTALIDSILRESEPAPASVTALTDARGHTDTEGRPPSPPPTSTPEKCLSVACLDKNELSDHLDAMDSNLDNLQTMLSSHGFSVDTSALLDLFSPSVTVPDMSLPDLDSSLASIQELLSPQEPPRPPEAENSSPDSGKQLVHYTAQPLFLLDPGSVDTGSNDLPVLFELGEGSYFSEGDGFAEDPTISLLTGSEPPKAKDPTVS
Chain of SPIB (Q01892 whole entry): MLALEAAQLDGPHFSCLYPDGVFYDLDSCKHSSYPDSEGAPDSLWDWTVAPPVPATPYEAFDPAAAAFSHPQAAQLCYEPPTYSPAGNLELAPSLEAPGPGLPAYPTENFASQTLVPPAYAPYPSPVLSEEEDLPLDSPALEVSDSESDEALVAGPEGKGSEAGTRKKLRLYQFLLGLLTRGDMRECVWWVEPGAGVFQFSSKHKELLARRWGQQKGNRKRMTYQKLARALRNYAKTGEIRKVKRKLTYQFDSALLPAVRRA
Chain of ETV5 (P41161 whole entry): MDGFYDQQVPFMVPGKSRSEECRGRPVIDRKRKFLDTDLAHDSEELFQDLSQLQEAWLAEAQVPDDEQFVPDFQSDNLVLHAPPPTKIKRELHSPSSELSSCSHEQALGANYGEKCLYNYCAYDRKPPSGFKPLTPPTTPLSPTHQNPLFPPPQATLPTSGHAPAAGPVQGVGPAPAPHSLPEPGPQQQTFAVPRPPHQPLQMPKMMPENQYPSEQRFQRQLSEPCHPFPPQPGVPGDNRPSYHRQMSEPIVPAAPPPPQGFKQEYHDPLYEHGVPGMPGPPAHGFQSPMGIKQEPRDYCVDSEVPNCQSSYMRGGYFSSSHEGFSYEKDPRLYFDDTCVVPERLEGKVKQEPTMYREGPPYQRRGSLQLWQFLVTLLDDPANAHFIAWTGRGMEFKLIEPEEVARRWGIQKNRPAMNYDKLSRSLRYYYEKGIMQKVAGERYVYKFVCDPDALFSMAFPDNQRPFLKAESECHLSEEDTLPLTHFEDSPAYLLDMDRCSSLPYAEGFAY
Chain of ETV1 (P50549 whole entry): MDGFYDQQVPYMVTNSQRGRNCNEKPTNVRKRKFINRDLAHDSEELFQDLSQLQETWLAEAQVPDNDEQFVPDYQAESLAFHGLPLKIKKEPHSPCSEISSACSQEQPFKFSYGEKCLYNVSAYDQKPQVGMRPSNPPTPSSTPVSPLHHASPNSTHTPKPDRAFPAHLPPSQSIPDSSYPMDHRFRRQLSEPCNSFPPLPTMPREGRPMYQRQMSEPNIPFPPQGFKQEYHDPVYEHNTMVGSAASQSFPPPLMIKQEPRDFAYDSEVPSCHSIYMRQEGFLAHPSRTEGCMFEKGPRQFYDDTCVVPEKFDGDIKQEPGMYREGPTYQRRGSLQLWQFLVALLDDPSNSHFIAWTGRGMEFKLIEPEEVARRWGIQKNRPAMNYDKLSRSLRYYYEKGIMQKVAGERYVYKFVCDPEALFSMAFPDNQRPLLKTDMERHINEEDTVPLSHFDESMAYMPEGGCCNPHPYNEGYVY
Chain of ELF1 (P32519 whole entry): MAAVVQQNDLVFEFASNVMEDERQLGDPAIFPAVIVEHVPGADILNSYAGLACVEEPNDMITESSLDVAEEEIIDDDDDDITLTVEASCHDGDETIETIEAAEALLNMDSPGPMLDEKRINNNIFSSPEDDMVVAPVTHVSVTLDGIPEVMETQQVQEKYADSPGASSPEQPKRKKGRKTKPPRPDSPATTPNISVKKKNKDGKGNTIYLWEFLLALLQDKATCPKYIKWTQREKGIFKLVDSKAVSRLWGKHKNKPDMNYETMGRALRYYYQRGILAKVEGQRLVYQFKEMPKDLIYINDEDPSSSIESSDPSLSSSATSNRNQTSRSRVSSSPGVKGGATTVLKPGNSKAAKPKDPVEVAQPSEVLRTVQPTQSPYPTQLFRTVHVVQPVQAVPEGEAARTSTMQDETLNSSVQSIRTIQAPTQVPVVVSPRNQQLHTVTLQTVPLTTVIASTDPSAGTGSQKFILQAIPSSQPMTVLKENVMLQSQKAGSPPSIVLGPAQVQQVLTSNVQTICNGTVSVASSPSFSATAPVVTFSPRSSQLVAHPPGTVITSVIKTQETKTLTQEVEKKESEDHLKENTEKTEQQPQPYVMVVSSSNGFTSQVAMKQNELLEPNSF
Chain of ELF4 (Q99607 whole entry): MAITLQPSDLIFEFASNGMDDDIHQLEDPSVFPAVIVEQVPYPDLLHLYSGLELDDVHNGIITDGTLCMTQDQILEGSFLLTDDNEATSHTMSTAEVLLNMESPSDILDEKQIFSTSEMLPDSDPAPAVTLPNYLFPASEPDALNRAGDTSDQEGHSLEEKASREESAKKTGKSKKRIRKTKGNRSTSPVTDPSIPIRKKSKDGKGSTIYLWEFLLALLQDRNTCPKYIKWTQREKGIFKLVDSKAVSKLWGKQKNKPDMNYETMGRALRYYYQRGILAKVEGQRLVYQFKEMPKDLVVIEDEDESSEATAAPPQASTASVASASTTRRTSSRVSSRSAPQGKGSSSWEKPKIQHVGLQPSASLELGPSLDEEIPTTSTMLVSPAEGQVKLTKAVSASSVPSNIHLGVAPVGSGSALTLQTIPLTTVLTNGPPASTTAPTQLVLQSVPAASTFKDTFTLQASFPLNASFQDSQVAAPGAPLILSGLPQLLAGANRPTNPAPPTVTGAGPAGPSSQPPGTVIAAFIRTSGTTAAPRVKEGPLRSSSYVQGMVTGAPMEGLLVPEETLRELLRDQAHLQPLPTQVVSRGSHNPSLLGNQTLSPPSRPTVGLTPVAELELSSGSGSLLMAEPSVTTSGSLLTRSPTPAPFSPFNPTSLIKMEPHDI
Chain of CRX (O43186 whole entry): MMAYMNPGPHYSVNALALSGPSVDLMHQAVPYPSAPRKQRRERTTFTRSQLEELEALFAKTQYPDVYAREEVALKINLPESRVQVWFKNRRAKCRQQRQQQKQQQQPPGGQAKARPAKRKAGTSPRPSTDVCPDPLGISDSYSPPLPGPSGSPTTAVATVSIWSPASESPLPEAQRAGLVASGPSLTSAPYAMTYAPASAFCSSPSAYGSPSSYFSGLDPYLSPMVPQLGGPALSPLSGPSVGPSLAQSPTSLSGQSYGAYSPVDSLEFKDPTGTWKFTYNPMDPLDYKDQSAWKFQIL

## GACTTC
[1]
  binding signal: 2.39 fold enrichment (6-mer frequency, TF over GST control)
[2]
  binding signal: 2.65 fold enrichment (6-mer frequency, TF over GST control)
[3]
  binding signal: 2.3 fold enrichment (6-mer frequency, TF over GST control)
[4]
  binding signal: 2.84 fold enrichment (6-mer frequency, TF over GST control)
[5]
  binding signal: 2.36 fold enrichment (6-mer frequency, TF over GST control)
[6]
  binding signal: 2.51 fold enrichment (6-mer frequency, TF over GST control)
[7]
  binding signal: 3.04 fold enrichment (6-mer frequency, TF over GST control)
[8]
  binding signal: 2.51 fold enrichment (6-mer frequency, TF over GST control)
[9]
  binding signal: 2.61 fold enrichment (6-mer frequency, TF over GST control)
[10]
  binding signal: 3.36 fold enrichment (6-mer frequency, TF over GST control)
[11]
  binding signal: 2.51 fold enrichment (6-mer frequency, TF over GST control)
[12]
  binding signal: 1.23 fold enrichment (6-mer frequency, TF over GST control)
[13]
  binding signal: 2.23 fold enrichment (6-mer frequency, TF over GST control)
[14]
  binding signal: 2.28 fold enrichment (6-mer frequency, TF over GST control)
[15]
  binding signal: 2.22 fold enrichment (6-mer frequency, TF over GST control)
[16]
  binding signal: 2.35 fold enrichment (6-mer frequency, TF over GST control)
[17]
  binding signal: 2.29 fold enrichment (6-mer frequency, TF over GST control)
[18]
  binding signal: 1.12 fold enrichment (6-mer frequency, TF over GST control)
[19]
  binding signal: 2.56 fold enrichment (6-mer frequency, TF over GST control)

Source: article PMC7862700, “An all-to-all approach to the identification of sequence-specific readers for epigenetic DNA modifications on cytosine”
